Active and inactive are the calls of the source.
Assays:
[1] = tested on: PRMT1 (protein arginine N-methyltransferase 1); assay: small molecules binding arginine methyltransferase PRMT1 – biochemical, small-molecule microarray, 635 nm fluorescence, primary screen (AID 1088); settings: higher = more signal;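 further: binding of Prmt1 protein to compounds spotted on small-molecule microarray slides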
[2] = growth effects on S. cerevisiae YJM789 – YJM789 clinical isolate, OD600, 24 h, basal, primary screen (AID 1089); settings: higher = more signal, called active from +8 up or from −8 down;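 further: growth of clinical yeast isolate S. cerevisiae YJM 789 seeded 1000 cells per well; test concentration not given here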
[3] = S. pombe growth modifiers, basal conditions – strain 972, OD600, 24 h, no modulator, primary screen (AID 1090);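 further: basal condition with compound alone and no growth modifier present; test concentration not given here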; settings: S. pombe 972 growth, higher = more signal, called active from +8 up or from −8 down
[4] = budding yeast growth modifiers under rapamycin – strain BY4716, OD600, 96 h, primary screen (AID 1091); further: test concentration not given here; settings: S. cerevisiae BY4716 + rapamycin, higher = more signal, called active from +8 up or from −8 down
[5] = molecular target: Torsin-1A-interacting protein 2 (Homo sapiens) (UniProt Q8NFQ8); assay: small molecules binding lysate-expressed LULL1 – cell lysate, human LULL1 lysate, 635/667 nm fluorescence, primary screen (AID 1092); settings: small-molecule microarray, hLULL1 lysate binding, 635 nm fluorescence; higher = more signal;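 further: probe is lysate of COS7 cells overexpressing human LULL1; score merges per-feature 667 nm fluorescence with signal-to-noise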
Chain of Torsin-1A-interacting protein 2 (Homo sapiens) (Q8NFQ8 whole entry, looked up): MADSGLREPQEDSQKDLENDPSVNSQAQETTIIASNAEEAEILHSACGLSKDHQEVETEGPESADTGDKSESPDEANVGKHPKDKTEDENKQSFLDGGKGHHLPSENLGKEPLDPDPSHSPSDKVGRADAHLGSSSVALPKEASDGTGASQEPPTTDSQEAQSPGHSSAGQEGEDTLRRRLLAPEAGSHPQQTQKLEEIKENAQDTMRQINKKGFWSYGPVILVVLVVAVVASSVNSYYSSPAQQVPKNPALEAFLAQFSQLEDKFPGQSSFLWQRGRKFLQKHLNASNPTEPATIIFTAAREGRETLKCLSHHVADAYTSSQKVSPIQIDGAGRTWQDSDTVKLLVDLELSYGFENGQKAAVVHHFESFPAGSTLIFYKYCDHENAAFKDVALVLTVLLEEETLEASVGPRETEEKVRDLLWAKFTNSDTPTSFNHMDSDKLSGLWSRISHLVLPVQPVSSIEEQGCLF

[6] = optical density change of DRC41 E. coli – strain DRC41, OD650, 24 h, E. coli filamentation project, primary screen (AID 1093);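 further: MC1000 strain lacking acrAB efflux and sulA so SOS filamentation is blocked; test concentration not given here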; settings: E. coli DRC41 growth, higher = more signal, called active from +8 up or from −8 down
[7] = probe aLefty2 binding to arrayed compounds – biochemical, biotinylated probe, 635/667 nm fluorescence, primary screen (AID 1094); settings: small-molecule microarray, higher = more signal;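 further: score merges spot fluorescence near 667 nm with spot signal-to-noise ratio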
[8] = tested on: Noggin (protein binding on small-molecule microarray); assay: small molecules binding Noggin protein – biochemical, 635/667 nm fluorescence, primary screen (AID 1095); settings: 635 nm fluorescence, higher = more signal;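 further: score merges 667 nm feature fluorescence with signal to noise over triplicate slides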
[9] = molecular target: Neurogenic locus notch homolog protein 3 (Homo sapiens) (UniProt Q9UM47); assay: small molecules binding NOTCH3 protein – biochemical, 635/667 nm fluorescence, primary screen (AID 1096); settings: small-molecule microarray, 635 nm fluorescence, higher = more signal
Chain of Neurogenic locus notch homolog protein 3 (Homo sapiens) (Q9UM47 whole entry, looked up): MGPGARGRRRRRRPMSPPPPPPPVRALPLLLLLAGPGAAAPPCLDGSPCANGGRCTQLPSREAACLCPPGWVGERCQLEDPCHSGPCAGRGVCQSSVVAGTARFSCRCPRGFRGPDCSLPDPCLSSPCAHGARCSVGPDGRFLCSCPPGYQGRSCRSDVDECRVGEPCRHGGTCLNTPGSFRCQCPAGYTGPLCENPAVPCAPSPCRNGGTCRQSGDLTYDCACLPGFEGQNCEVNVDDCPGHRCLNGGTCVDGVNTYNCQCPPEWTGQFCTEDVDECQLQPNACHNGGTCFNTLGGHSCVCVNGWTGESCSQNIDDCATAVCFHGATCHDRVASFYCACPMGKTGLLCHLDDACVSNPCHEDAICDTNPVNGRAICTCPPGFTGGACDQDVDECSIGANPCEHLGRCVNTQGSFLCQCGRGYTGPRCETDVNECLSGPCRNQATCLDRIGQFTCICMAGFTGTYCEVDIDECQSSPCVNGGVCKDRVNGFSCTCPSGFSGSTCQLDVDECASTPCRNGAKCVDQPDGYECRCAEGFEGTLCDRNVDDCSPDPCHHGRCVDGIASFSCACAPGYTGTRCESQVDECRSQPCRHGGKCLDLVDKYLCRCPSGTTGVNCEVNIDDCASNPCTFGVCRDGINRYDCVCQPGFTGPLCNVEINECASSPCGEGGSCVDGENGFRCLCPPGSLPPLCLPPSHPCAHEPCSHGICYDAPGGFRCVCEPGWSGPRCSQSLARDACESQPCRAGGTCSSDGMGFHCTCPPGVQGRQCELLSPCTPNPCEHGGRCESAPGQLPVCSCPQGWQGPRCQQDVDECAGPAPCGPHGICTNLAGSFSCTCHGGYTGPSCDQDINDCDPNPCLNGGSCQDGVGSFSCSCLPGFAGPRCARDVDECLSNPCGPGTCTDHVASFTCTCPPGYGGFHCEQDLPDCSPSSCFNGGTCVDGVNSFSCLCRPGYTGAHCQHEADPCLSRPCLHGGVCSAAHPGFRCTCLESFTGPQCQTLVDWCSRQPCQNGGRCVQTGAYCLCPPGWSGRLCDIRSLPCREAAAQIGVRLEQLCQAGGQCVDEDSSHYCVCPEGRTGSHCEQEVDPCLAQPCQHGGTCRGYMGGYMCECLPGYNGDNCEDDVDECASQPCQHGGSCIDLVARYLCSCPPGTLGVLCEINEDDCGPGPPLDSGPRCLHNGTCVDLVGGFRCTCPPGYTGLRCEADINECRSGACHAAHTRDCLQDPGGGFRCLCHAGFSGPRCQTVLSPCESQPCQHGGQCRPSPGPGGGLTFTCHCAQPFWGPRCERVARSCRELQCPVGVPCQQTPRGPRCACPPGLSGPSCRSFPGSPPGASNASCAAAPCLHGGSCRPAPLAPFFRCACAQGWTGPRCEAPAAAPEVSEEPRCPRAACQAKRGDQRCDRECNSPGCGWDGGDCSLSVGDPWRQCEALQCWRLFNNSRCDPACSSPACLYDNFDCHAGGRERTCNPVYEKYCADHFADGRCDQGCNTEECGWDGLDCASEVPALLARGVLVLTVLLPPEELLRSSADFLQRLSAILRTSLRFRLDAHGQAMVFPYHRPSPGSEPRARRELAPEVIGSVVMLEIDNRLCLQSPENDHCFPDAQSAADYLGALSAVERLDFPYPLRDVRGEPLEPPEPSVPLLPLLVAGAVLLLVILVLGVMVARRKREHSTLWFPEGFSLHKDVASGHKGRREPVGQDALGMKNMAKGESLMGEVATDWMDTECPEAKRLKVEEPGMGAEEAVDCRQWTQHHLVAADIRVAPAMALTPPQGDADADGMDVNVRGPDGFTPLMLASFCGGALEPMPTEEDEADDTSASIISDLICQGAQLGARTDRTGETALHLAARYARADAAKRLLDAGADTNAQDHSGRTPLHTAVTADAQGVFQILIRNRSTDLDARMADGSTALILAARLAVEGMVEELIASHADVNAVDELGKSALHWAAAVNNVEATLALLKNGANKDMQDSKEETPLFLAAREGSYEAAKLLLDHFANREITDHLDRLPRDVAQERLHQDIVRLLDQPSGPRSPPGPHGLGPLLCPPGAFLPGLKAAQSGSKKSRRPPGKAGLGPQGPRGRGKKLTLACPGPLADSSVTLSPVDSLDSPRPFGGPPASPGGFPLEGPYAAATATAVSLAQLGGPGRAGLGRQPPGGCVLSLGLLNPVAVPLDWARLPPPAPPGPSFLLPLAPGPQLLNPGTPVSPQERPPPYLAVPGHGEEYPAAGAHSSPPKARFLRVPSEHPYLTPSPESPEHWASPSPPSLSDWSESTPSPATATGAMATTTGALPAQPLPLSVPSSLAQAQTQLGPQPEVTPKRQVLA

[10] = probe aEGFR binding to arrayed compounds – biochemical, biotinylated probe, 635/667 nm fluorescence, primary screen (AID 1097); settings: small-molecule microarray, higher = more signal;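 further: probe is a biotinylated anti-EGFR antibody binding compounds printed on slides; score combines fluorescence near 667 nm and signal to noise of each spot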
[11] = tested on: Plasmodium falciparum Sir2 (PF13_0152, Sir2A); assay: Plasmodium falciparum Sir2A binding compounds – biochemical, small-molecule microarray, 635 nm fluorescence, primary screen (AID 1098); settings: fluorescence 635 nm, higher = more signal;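 further: score merges spot fluorescence intensity with its signal-to-noise ratio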
[12] = probe aDKK1 binding to arrayed compounds – biochemical, biotinylated probe, 635/667 nm fluorescence, primary screen (AID 1099); settings: small-molecule microarray, higher = more signal;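 further: score merges 667nm spot fluorescence with signal to noise across triplicate slides; reference of the scale not given here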
[13] = probe aCHRDL2 binding to arrayed compounds – biochemical, biotinylated probe, 635/667 nm fluorescence, primary screen (AID 1100); settings: small-molecule microarray, higher = more signal
[14] = change in splice reporter luminescence, either direction, cell-based, HEK293, spliceosome inhibition project, primary screen (AID 1101); settings: HEK293 splicing luciferase reporter, 24 h, higher = more signal, called active from +8 up or from −8 down;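 further: HEK293 cells carrying a splicing-competent luciferase reporter gene; test concentration not given here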
[15] = molecular target: Fibroblast growth factor 10 (Homo sapiens) (UniProt O15520); assay: compounds binding fibroblast growth factor 10 – biochemical, small-molecule microarray, 635 nm fluorescence, primary screen (AID 1102); settings: FGF10 binding, fluorescence 635 nm, higher = more signal
Chain of Fibroblast growth factor 10 (Homo sapiens) (O15520 whole entry, looked up): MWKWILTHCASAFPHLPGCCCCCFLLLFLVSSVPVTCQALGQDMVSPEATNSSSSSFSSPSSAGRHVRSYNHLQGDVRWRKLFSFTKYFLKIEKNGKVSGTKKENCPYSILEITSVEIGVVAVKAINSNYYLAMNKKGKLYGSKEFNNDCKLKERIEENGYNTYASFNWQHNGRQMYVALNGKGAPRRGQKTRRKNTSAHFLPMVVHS

[16] = tested on: glycogen synthase kinase-3 (GSK3A per assay name; protocol says GSK3B); assay: compounds binding glycogen synthase kinase-3 – biochemical, small-molecule microarray, 635 nm fluorescence, GSK3A, primary screen (AID 1103); settings: fluorescence 635 nm, higher = more signal; further: the record names both GSK3A and GSK3B
[17] = molecular target: Epidermal growth factor receptor (Homo sapiens) (UniProt P00533); assay: compounds binding epidermal growth factor receptor – biochemical, small-molecule microarray, 635 nm fluorescence, primary screen (AID 1104); settings: EGFR binding, higher = more signal;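 further: score merges 667 nm emission intensity with spot signal to noise over triplicate slides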
Chain of Epidermal growth factor receptor (Homo sapiens) (P00533 whole entry, looked up): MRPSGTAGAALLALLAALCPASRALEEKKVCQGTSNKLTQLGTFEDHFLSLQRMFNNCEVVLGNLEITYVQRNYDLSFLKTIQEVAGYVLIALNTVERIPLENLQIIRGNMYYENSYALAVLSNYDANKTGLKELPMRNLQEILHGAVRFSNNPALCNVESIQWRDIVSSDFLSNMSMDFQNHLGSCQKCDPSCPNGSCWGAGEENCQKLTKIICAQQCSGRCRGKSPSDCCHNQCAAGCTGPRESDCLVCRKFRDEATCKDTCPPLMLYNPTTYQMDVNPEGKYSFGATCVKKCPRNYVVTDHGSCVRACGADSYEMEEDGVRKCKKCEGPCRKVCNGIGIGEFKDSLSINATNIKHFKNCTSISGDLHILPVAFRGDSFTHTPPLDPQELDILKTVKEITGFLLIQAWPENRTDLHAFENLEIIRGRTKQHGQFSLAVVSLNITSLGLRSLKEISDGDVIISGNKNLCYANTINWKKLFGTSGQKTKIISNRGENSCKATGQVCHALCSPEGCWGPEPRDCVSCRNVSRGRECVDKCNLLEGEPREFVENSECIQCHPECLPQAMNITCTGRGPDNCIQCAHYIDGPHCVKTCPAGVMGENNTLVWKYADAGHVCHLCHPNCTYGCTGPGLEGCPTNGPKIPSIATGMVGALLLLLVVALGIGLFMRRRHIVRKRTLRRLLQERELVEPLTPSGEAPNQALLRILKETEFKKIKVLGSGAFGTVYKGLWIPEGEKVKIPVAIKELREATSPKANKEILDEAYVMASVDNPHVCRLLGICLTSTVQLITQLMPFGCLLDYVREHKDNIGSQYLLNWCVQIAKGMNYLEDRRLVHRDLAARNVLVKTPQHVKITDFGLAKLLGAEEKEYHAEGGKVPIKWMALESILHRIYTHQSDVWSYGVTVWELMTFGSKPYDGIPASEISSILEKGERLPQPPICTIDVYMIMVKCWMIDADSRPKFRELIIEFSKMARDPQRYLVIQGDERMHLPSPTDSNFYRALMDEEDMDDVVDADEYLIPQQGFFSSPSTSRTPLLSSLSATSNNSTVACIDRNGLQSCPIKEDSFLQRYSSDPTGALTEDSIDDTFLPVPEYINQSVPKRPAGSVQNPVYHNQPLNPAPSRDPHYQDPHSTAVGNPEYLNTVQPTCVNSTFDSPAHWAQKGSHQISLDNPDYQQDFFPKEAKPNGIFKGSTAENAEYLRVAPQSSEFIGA

[18] = molecular target: Follistatin-related protein 3 (Homo sapiens) (UniProt O95633); assay: compounds binding follistatin-related protein 3 – biochemical, small-molecule microarray, 635 nm fluorescence, primary screen (AID 1105); settings: FSTL3 binding, higher = more signal;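 further: score merges emission near 667 nm and signal to noise per printed spot across three slides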
Chain of Follistatin-related protein 3 (Homo sapiens) (O95633 whole entry, looked up): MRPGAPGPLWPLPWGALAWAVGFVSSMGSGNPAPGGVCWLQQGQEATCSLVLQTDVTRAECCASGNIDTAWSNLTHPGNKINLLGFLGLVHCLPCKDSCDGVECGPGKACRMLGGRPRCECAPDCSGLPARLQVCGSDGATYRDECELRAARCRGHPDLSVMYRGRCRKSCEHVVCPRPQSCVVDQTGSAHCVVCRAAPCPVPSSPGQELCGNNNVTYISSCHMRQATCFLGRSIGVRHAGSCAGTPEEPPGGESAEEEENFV

[19] = molecular target: Dickkopf-related protein 1 (Homo sapiens) (UniProt O94907); assay: small molecules binding DKK1 protein – biochemical, small-molecule microarray, 635 nm fluorescence scan, primary screen (AID 1106); settings: higher = more signal;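 further: score merges emission near 667 nm with signal to noise over three replicate slides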
Chain of Dickkopf-related protein 1 (Homo sapiens) (O94907 whole entry, looked up): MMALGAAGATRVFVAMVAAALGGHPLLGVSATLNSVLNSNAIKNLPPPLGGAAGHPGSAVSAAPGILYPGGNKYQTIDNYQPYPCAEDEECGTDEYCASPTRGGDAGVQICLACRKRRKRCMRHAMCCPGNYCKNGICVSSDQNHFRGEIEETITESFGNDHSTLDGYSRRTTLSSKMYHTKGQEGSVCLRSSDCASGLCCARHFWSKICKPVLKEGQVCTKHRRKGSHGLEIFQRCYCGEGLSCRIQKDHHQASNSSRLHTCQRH

[20] = tested on: Inhibin beta A chain (activin A); assay: small molecules binding activin A – biochemical, small-molecule microarray, 635 nm fluorescence scan, primary screen (AID 1107); settings: INHBA, higher = more signal;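 further: mouse activin A protein probed at 4.33 µg/mL on printed slides; score merges bound-protein fluorescence near 667 nm with spot signal-to-noise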

Structure (SMILES)	composite z-score [1]	z-score [2]	z-score [3]	z-score [4]	composite z-score [5]	z-score [6]	composite z-score [7]	composite z-score [8]	composite z-score [9]	composite z-score [10]	composite z-score [11]	composite z-score [12]	composite z-score [13]	z-score [14]	composite z-score [15]	composite z-score [16]	composite z-score [17]	composite z-score [18]	composite z-score [19]	composite z-score [20]
CCN(CC)c1ccc(N2CC=CC34O[C@@H]5C=CCCOC(=O)C5[C@H]3C(=O)N(CCO)[C@@H]4C2=O)cc1 (stereo not given in full)	-1.15	-0.562 (inactive)	-1.07 (inactive)	-0.315 (inactive)	-0.66	0.701 (inactive)	-0.235	-1.42	-0.477	-0.201	-0.0437	-0.289	0.269	-0.688 (inactive)	-0.504	-0.908	-0.869	-1.45	-0.351	-0.589
CC(C)CNC(=O)[C@@]1(C)c2ccccc2C(=O)N(Cc2cc(C(F)(F)F)cc(C(F)(F)F)c2)[C@H]1c1ccc(CO)cc1	1.3	-0.721 (inactive)	0.4 (inactive)	-0.699 (inactive)	1.16	0.497 (inactive)	0.0481	-0.558	-0.966	-0.1	0.386	-0.147	0.587	0.0167 (inactive)	-0.631	-1.02	-0.647	-0.522	-0.6	0.32
COCCOC(=O)N1C(=O)[C@@]2(c3cc(C#CCCO)ccc31)[C@H](C(N)=O)[C@H]1C(=O)O[C@H](c3ccccc3)[C@H](c3ccccc3)N1[C@@H]2c1ccc(OCCO)cc1	1.54	1.94 (inactive)	0.63 (inactive)	2.82 (inactive)	3.02	-0.187 (inactive)	-0.161	0.632	0.992	0.0754	1.44	0.209	0.415	0.475 (inactive)	1.25	1.23	0.808	1.14	0.616	0.914
CN1C(=O)C2C(C1=O)C1C=C(CCCO)C2C(c2cccs2)N1Cc1cc2c(cc1Br)OCO2 (stereo not given)	1.54	-0.653 (inactive)	-1.25 (inactive)	-0.631 (inactive)	3.41	1.12 (inactive)	0.0923	0.639	1.03	0.095	0.989	0.738	0.377	-0.139 (inactive)	0.922	1.34	0.424	1.49	0.373	1.51
CC(=O)NCCCC[C@@H]1NC(=O)[C@@H]2C[C@H](C(=O)NCCCCCCN)[C@H](c3cccc(OCCO)c3)N2C1=O	0.858	0.119 (inactive)	-0.646 (inactive)	-0.831 (inactive)	2.3	-0.314 (inactive)	-0.0554	0.271	-0.239	-0.175	1.04	0.504	0.61	0.248 (inactive)	0.906	0.132	-0.556	-0.309	-0.733	0.288
COCCOC(=O)N1C(=O)[C@@]2(c3cc(C#CCC(C(=O)OC)C(=O)OC)ccc31)[C@H](C(=O)NC[C@H](O)c1ccccc1)[C@H]1C(=O)O[C@H](c3ccccc3)[C@H](c3ccccc3)N1[C@@H]2c1ccc(OCCO)cc1	1.56	2.22 (inactive)	2.7 (inactive)	7 (inactive)	2.08	0.6 (inactive)	-0.109	1.69	1.04	0.0097	1.18	-0.0002	-0.132	0.28 (inactive)	1.04	1.35	0.97	1.09	0.909	0.534
C[C@@]12COC[C@]13C=C(Br)[C@H](C2)[C@@]1(CO1)C3=O	-1.78	-0.0556 (inactive)	-2.25 (inactive)	-0.0407 (inactive)	-2.15	-0.768 (inactive)	-0.207	-0.508	-0.233	-0.178	-0.363	-0.101	0.262	-0.374 (inactive)	-0.732	-1.02	-0.886	-0.449	-0.614	0.701
CC1CC/C=C\[C@H]2OC34C=CCN(C(C)(C)C)C(=O)[C@H]3N(C(CO)C(C)C)C(=O)[C@@H]4C2C(=O)O1 (stereo not given in full)	-0.447	-1.38 (inactive)	-0.429 (inactive)	-0.851 (inactive)	2.5	-0.515 (inactive)	-0.147	0.476	0.551	-0.0968	0.337	-0.193	-0.347	0.792 (inactive)	0.352	0.156	-0.33	0.27	0.391	0.524
C=CCC(OC(C)=O)[C@@H]1[C@@H](N(Cc2ccc(-c3ccccc3)cc2)C(=O)Cc2ccc(F)cc2)c2cc(OCCCO)ccc2N1C(=O)Cc1ccc2ccccc2c1 (stereo not given in full)	-0.848	-0.106 (inactive)	0.412 (inactive)	0.0926 (inactive)	2.46	0.708 (inactive)	0.385	0.115	0.151	-0.0828	-0.261	-0.0697	0.652	-0.681 (inactive)	-0.13	-0.199	-0.113	-0.507	-0.117	1.3
COc1cc(C(O)C2C=CC3C(=O)N(Cc4ccccc4)C(=O)C3N2n2cnnc2)cc(OC)c1OC (stereo not given)	0.932	-1.3 (inactive)	-0.519 (inactive)	-1.22 (inactive)	1.36	0.582 (inactive)	0.327	-0.127	0.626	0.298	0.146	0.71	0.865	-0.696 (inactive)	0.571	0.389	0.489	0.16	0.134	1.23

Source: PubChem BioAssay
